In all, about 5,500 compounds went through this assay and about 2,000 (36%) were called active. Another 18% or so got no clear call; they are omitted. Cut-off read from the data, not from the text of the source: active = normalized growth mostly below about 0.91 (no sharp cut-off); inconclusive = no clear call, values can overlap the other calls; inactive = mostly above about 0.92. This is one part of the list.
Test: chemical genetic growth profiling, strain panel (AID 1159580);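 note: tested at 20 µM; growth read once vehicle control cultures reached saturation at 30 °C; 1 = growth at the plate median or of vehicle wells; lower values mean less growth of the strain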
Settings: S. cerevisiae deletion strains, growth OD
[1] = locus YAL013W, strain DEP1, active compounds read low
[2] = locus YDR150W, strain NUM1, active compounds read low
[3] = locus YGR078C, strain PAC10, active compounds read low
[4] = locus YMR307W, strain GAS1, active compounds read low
[5] = locus YNL153C, strain GIM3, active compounds read low
[6] = locus YPL055C, strain LGE1, active compounds read low

Measured: normalized growth

O=C(Nc1nccs1)c1ccc([N+](=O)[O-])cc1
inactive: [1] 0.979 | locus YBR229C, strain ROT2, active compounds read low 0.97 | locus YCL061C, strain MRC1, active compounds read low 0.992 | locus YDL101C, strain DUN1, active compounds read low 0.972 | locus YDL134C, strain PPH21, active compounds read low 1.01 | [2] 0.984 | locus YEL061C, strain CIN8, active compounds read low 0.968 | [3] 0.973 | locus YHR030C, strain SLT2, active compounds read low 0.977 | locus YHR087W, strain rtc3, active compounds read low 0.973 | locus YJR043C, strain POL32, active compounds read low 1.02 | locus YJR075W, strain HOC1, active compounds read low 0.924 | locus YKL190W, strain CNB1, active compounds read low 1 | locus YLR039C, strain RIC1, active compounds read low 0.851 | locus YLR058C, strain SHM2 (second series), active compounds read low 0.981 | locus YLR262C, strain YPT6, active compounds read low 0.917 | locus YML094W, strain GIM5, active compounds read low 0.94 | locus YMR219W, strain ESC1, active compounds read low 0.978 | locus YMR263W, strain SAP30, active compounds read low 0.986 | [4] 0.905 | [5] 0.976 | locus YNL298W, strain CLA4 (second series), active compounds read low 0.976 | locus YNL322C, strain KRE1, active compounds read low 0.983 | locus YNR030W, strain Alg12, active compounds read low 0.97 | [6] 0.97 | locus YPL241C, strain CIN2, active compounds read low 0.954 | locus YPR135W, strain CTF4, active compounds read low 0.933
active: locus YLR085C, strain ARP6, active compounds read low 0.729 | locus YOL006C, strain TOP1, active compounds read low 0.514

S=C(Nc1ccccc1)Nc1nccs1
inactive: [1] 1.01 | locus YAL040C, strain CLN3, active compounds read low 1.01 | locus YCL061C, strain MRC1 (second series), active compounds read low 0.993 | [2] 0.974 | locus YDR363W, strain ESC2, active compounds read low 0.977 | locus YER002W, strain NOP16, active compounds read low 0.991 | [3] 0.988 | [4] 0.993 | locus YNL175C, strain NOP13, active compounds read low 0.999 | locus YNL197C, strain WHI3, active compounds read low 0.993 | locus YNL224C, strain SQS1, active compounds read low 0.995 | [6] 0.948
active: [5] 0.772
